CYP2C19 inhib – human CYP2C19 inhibition. CYP2C19 Supersomes, luciferin-H EGE luminescence, 30 min. 96,000 tested, 21% active. inhibition, % at 5 µM;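 active = CYP2C19 inhibition above a set limit at 5 µM in the primary screen, cut at about 50% in these data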;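 also: plate controls were negative control wells for no effect and 2.5 mM tranylcypromine positive control for full effect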
Target sequence (P33261 whole entry, looked up): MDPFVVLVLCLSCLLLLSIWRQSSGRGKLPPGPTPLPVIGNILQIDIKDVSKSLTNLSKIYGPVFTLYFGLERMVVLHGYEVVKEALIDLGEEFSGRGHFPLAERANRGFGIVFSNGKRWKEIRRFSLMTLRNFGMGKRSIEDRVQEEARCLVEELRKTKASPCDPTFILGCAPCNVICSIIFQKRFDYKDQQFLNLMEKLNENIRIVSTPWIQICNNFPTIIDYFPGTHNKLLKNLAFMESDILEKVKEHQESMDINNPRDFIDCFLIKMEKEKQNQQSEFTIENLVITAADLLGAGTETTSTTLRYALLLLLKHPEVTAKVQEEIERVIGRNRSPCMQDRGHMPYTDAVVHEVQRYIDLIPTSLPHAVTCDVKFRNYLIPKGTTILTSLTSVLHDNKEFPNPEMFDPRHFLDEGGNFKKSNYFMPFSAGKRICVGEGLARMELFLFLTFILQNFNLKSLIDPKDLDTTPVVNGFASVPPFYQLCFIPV
Cav3 T inh – blocks human Cav3.2 T-type calcium channel; O95180; Cav3.2-expressing cells, Fluo-4 calcium fluorescence FDSS; active compounds read low; B-score at 10 µM; 100,000 tested, 4% active; AID 449739;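 active = single-dose well whose peak fluorescence ratio is a statistical outlier from its plate by either plate-standardised score or position-corrected B-score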
CYP2C19 activ – activators of human cytochrome P450 2C19. recombinant CYP2C19, luciferin-H EGE luminescence; active compounds read high; 0 = fully inhibited enzyme, 1 = untreated enzyme. 96,000 tested, under 10 active. activation factor at 5 µM. AID 1025;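 active = activation factor of at least 2 at 5 µM in the primary screen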;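 also: 0 = wells with 2.5 mM tranylcypromine and 1 = vehicle-only wells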
CYP2C9 inh – blocks human cytochrome P450 2C9; P11712; 96,000 tested, 20% active; inhibition, % at 5 µM; AID 777; CYP2C9 Supersomes, luciferin-H conversion, luminescence;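 active = blocking of liver enzyme CYP2C9 beyond about 50% at 5 µM, limit read from the data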
CYP2C9 act – increases human cytochrome P450 2C9 activity | P11712 | 96,000 tested, 1.4% active | recombinant CYP2C9, luciferin-H conversion, luminescence; active compounds read high; factor 1 = untreated enzyme, 0 = blocked | activation factor at 5 µM | AID 1024;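 active = activation factor of 2 or more for CYP2C9 at a 5 µM dose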;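 also: 0 = sulfaphenazole-blocked wells and 1 = vehicle-only wells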
* = called active by the depositor; . = no result given. An excerpt weighted towards active compounds, which were near 27% of everything screened.

SMILES | CYP2C19 inhib | Cav3 T inh | CYP2C19 activ | CYP2C9 inh | CYP2C9 act
Clc1ccccc1OCc1nnc(-c2ccccc2Br)o1 | 18.1 | -0.0979 | 0.8 | -110.4 | 2.1*
CCOc1ncccc1C(=O)OCC(=O)Nc1cc(C(=O)OC)ccc1C(=O)OC | -2.0 | . | 1 | 16.2 | 0.8
CCOc1ccc(NS(=O)(=O)c2ccc(NC(=S)NC(=O)C(C)C)cc2)cc1 | 82.0* | -2.35 | 0.2 | 95.1* | 0
Nc1ccccc1C#Cc1cnccn1 | . | 0.745 | . | . | .
CCCCc1ccc(NC(=O)CSC2=C(C#N)C(c3ccco3)C3=C(CCCC3=O)N2)cc1 (centres undefined) | 75.5* | -3.31 | 0.2 | 91.8* | 0.1
COc1ccccc1NC(=O)CSc1nnc(-c2ccoc2C)n1CC1CCCO1 (centres undefined) | 14.2 | 0.178 | 0.9 | 11.3 | 0.9
CCSc1nnc(-c2cnn(-c3ccccc3)c2-n2cccc2)n1C | -3.0 | 2.31 | 1 | -1.6 | 1
CC(C)(C)C(=O)Nc1ccc(C(=O)Nc2cccnc2)cc1 | 4.2 | 1 | 1 | 16.9 | 0.8
Cc1ccc(NCc2nnc(SCC(=O)OC3CCCCC3)o2)c(C)c1 | 37.4 | -3.23 | 0.6 | 36.0 | 0.6
CS(=O)(=O)N1CCN(C(=O)C(Sc2ccccc2)c2ccccc2)CC1 (centres undefined) | 70.9* | -0.338 | 0.3 | 1.7 | 1
Nn1c(SCC(=O)NCc2ccccc2)nnc1C1CC1 | 12.1 | 0.746 | 0.9 | 19.4 | 0.8
Cc1ccc(-n2ncc(C(=O)NCc3ccc4c(c3)OCO4)c2NC(=O)c2ccco2)cc1C | 64.3* | -6.21* | 0.4 | 86.6* | 0.1
CC(CCc1ccccc1)NC(=O)c1cc2sccc2n1C (centres undefined) | 14.0 | -3.04 | 0.9 | 28.0 | 0.7
c1ccc(-n2c(-c3ccncc3)nnc2-c2ccco2)cc1 | 79.6* | 0.782 | 0.2 | 49.8 | 0.5
COc1ccc([C@H]2/C=C\CN(Cc3ccc(N(C)C)cc3)[C@@H](C)C(=O)N2Cc2ccc(F)cc2)cc1 | . | 0.938 | . | . | .
CC(=O)c1ccccc1OCCn1nnc(-c2ccc(C)cc2)n1 | . | -5.11* | . | . | .
Clc1ccccc1OCc1nc(-c2ccncc2)no1 | 97.8* | 2.02 | 0 | 98.4* | 0
CCOC(=O)C(C)n1cnc2c(nnn2Cc2ccc(Cl)cc2)c1=O (centres undefined) | 21.2 | -4.48* | 0.8 | -146.9 | 2.5*
CC1CCc2nc(NC(=O)CN3CCN(Cc4ccc5c(c4)OCO5)CC3)sc2C1 (centres undefined) | 71.7* | -3.29 | 0.3 | 75.6* | 0.2
Cc1cc(C(=O)OCC(=O)N2c3ccccc3CC2C)c(C)o1 (centres undefined) | 75.0* | 0.166 | 0.3 | 48.1 | 0.5
COc1cc(OC)c(NC2=NCCCCC2)cc1Cl | 14.3 | 0.00745 | 0.9 | 4.2 | 1
O=C(CCCc1nc2ccccc2s1)N1CCN(S(=O)(=O)c2cccs2)CC1 | 30.6 | -0.298 | 0.7 | 49.9 | 0.5
CCOC(=O)c1c(NC(=O)c2ccco2)sc(C(=O)N2CCCC2)c1C | 44.1 | 0.0466 | 0.6 | 56.2* | 0.4
Cc1ccc(OCc2nnc(SCC(=O)C(C)(C)C)n2Cc2ccco2)cc1 | 19.6 | -3.69 | 0.8 | 73.8* | 0.3
COCCOC(=O)C1=C(C)Nc2ncnn2C1c1ccccc1 (centres undefined) | -0.5 | -0.00939 | 1 | 1.2 | 1
SMILES | CYP2C19 inhib | Cav3 T inh | CYP2C19 activ | CYP2C9 inh | CYP2C9 act
COc1ccc(OCc2nn3c(-c4ccccn4)nnc3s2)cc1 | 36.1 | 0.427 | 0.6 | 36.6 | 0.6
N#CC(c1ccc(F)cc1)c1ccc(C(=O)c2ccccc2)cc1 (centres undefined) | 75.8* | -0.832 | 0.2 | 90.8* | 0.1
Oc1ccccc1-c1nc(N2CCN(Cc3ccccc3)CC2)c2ccccc2n1 | 65.1* | -0.542 | 0.3 | 73.9* | 0.3
COc1ccc(N2CCN(C(=O)CCCn3c(=S)[nH]c4cc5c(cc4c3=O)OCO5)CC2)cc1 | -4.2 | 0.0747 | 1 | 74.0* | 0.3
Cc1oc(-c2ccccc2F)nc1CS(=O)(=O)CC(=O)NCc1ccco1 | 10.9 | . | 0.9 | 32.3 | 0.7
COc1ccc(-c2nc(C#N)c(N3CCN(c4cccc(Cl)c4)CC3)o2)cc1OC | 32.2 | 0.0735 | 0.7 | 15.5 | 0.8
Cc1ccc(C)c(-c2nn(-c3cc(N4CCN(CCO)CC4)ccc3[N+](=O)[O-])c(=O)c3ccccc23)c1 | 17.2 | 1.05 | 0.8 | 45.2 | 0.5
O=C(c1ccco1)N1CCN(C(=O)C2Cc3ccccc3CN2S(=O)(=O)c2ccc(F)cc2)CC1 (centres undefined) | 76.1* | 1.2 | 0.2 | 38.3 | 0.6
Cn1c(SCc2ccccc2)nnc1-c1ccc2c(c1)OCO2 | 88.4* | 0.0982 | 0.1 | -7.6 | 1.1
COc1ccc(-n2c(Cn3c(=O)sc4ccccc43)nnc2SCC(=O)N2CCOCC2)cc1 | -3.2 | -0.114 | 1 | 24.4 | 0.8
C1=Nc2c(Nc3ccccc3)ncnc2Oc2ccccc21 | 54.0* | -1.83 | 0.5 | 61.9* | 0.4
CCOC(=O)Cc1csc(SCC(=O)c2c(N)n(CC(C)C)c(=O)n(C)c2=O)n1 | 17.3 | . | 0.8 | 7.5 | 0.9
CCOc1cc(C#N)c(NC(=O)Cn2nnc3ccccc32)cc1OCC | -7.7 | -0.0107 | 1.1 | 11.6 | 0.9
COc1ccc(C)cc1NC(=O)c1ccc(S(=O)(=O)N2CCOCC2)cc1 | 4.8 | 0.264 | 1 | -264.4 | 3.6*
COCCN(C(=O)CNC(=O)c1cccs1)C(C(=O)NC1CCCC1)c1cccs1 (centres undefined) | 55.7* | 0.354 | 0.4 | 47.0 | 0.5
Cn1c(C(=O)N2CCN(Cc3ccc4c(c3)OCO4)CC2)cc2sccc21 | 70.0* | -4.63 | 0.3 | 3.5 | 1
CCOC(=O)N1CCN(C(=O)CC(=O)Nc2ccc3nc4n(c(=O)c3c2)CCCCC4)CC1 | 13.7 | -0.182 | 0.9 | 69.4* | 0.3
CCn1c(CSc2nc3ccccc3s2)n[nH]c1=S | 73.2* | 0.241 | 0.3 | 38.8 | 0.6
O=C1Nc2cc(Cl)ccc2Nc2cscc21 | . | -2.08 | . | . | .
COCCn1c(SCC(=O)Nc2cccc(OC)c2)nnc1-c1ccc(Cl)cc1 | 93.5* | -1.09 | 0.1 | 67.4* | 0.3
Cc1ccccc1-c1ccc(C(=O)Nc2cccc(F)c2)o1 | . | -2.14 | . | . | .
O=C(CCCCCn1c(=S)[nH]c2cc3c(cc2c1=O)OCO3)N1CCN(Cc2ccccc2)CC1 | 46.2 | 0.00907 | 0.5 | 69.6* | 0.3
CCOC(=O)c1c(-c2ccc(Cl)cc2)c(C#N)c(=O)n(N)c1N | 15.9 | . | 0.8 | -3.6 | 1
CCC(C)NC(=O)C1CCCN(C(=O)Nc2ccc(F)cc2)C1 (centres undefined) | 16.1 | 0.124 | 0.8 | 0.8 | 1
Cc1cc(C)c(-c2cc(C(F)(F)F)no2)c(=O)[nH]1 | . | 0.973 | . | . | .
CCCCN(CC)Cc1ccc(CNC(=O)Nc2ccc(OC)cc2OC)o1 | -0.2 | 0.382 | 1 | 1.7 | 1
CC(=O)c1c(N2CCN(Cc3ccc4c(c3)OCO4)CC2)nc(=S)n(-c2ccccc2)c1C | -7.1 | 0.208 | 1.1 | 24.2 | 0.8
O=C(Nc1ccccc1N1CCCC1)c1ccc2c(c1)OCO2 | 71.1* | -0.42 | 0.3 | 52.7* | 0.5
CN1c2ccccc2C(C)(C)[C@]12C=Cc1cc(O)ccc1O2 | 97.4* | -0.0853 | 0 | 94.8* | 0.1
CC(C)c1[nH]c(=O)c(C#N)c2c1CSC(C)(C)C2 | 71.2* | 0.923 | 0.3 | 2.8 | 1

Bioassay records: PubChem, several laboratories
